Source: PubChem
KCNQ2 inh – KCNQ2 (rat) channel inhibition | 310,000 tested, 1.1% active | B-score at 10 µM | AID 2156 | CHO-K1 KCNQ2, FluxOR thallium flux, 20 min; active compounds read low | O88943;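 active = fluorescence ratio B-score at most minus 3 library SDs, with starting brightness B-score within 2 library SDs, cut at about -5.5 in these data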
KCNQ2 pot – enhances the rat KCNQ2 potassium channel; CHO-K1 KCNQ2, FluxOR thallium flux fluorescence; active compounds read high; B-score at 10 µM; 310,000 tested, 0.54% active;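 active = fluorescence ratio B-score at least 3 SD of library B-scores, with initial fluorescence B-score within 3 of them, cut at about 5.3 in these data; same plate scores as AID 2156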;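 note: B-score of peak minus minimum over baseline fluorescence ratio after K+ and Tl+ stimulus; positive B-score means potentiation of KCNQ2 with more thallium influx and brighter signal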
Numbers without * were called inactive; i = inactive; nt = not tested or not shown. Only some compounds are listed: those with a hit (about 1.6% of all), similar ones and a draw of the others.

SMILES	KCNQ2 inh	KCNQ2 pot
COc1ccc(C(=O)NN/C(C)=C/C(=O)C(F)(F)C(F)(F)C(F)(F)F)cc1	i	10*
Cc1ccc2cc(CN(Cc3ccco3)C(=O)NCc3ccccc3)c(=O)[nH]c2c1C	i	nt
Cc1ccc2nc(Cl)c(CN(Cc3cccs3)C(=O)C3CC3)cc2c1	i	nt
CC(C)N1C(=O)N(c2cccc(Cl)c2)C(C)(O)CC1(C)C (centres undefined)	i	nt
Cc1ccc(S(=O)(=O)N/N=C/c2ccc(C#N)cc2)cc1	i	nt
CN(CC(=O)Nc1cccc(S(=O)(=O)N2CCCC2)c1)CC(=O)Nc1ccc(Cl)c(C(F)(F)F)c1	i	1
CC1=NN(C(=O)c2csc(C)c2C)C(O)(C(F)(F)F)C1 (centres undefined)	i	1.9
C=CCn1c(SCc2ccccc2F)nc2cc(C(=O)O)ccc2c1=O	i	nt
COc1ccccc1N1CCN(C(=O)C(C)N(c2ccccc2)S(C)(=O)=O)CC1 (centres undefined)	-5.7*	-5.7
CC(Oc1ccc(Cl)cc1Cl)C(=O)NN=C1CCN(C)CC1 (centres undefined)	i	0.08
Cc1ccc(OCC(=O)NC2CCSc3ccccc32)cc1 (centres undefined)	-5.9*	-5.9
Cc1ccc(-c2csc3ncn(-n4c(C)ccc4C)c(=O)c23)o1	-6.6*	-6.6
CCCCCCCCCCCC1=C(O)C(=O)C=C(O)C1=O	i	0.01
O=C1C(Cl)=C(N2CCCCC2)C(=O)C(Cl)=C1c1cnc(N2CCCCC2)s1	i	nt
CO/N=C/C1CCN(c2ncc(C(F)(F)F)cc2Cl)C1=O (centres undefined)	i	nt
CC1CN(c2nc3ccccc3nc2C(C#N)C(=O)OC2CCCCC2)CC(C)O1 (centres undefined)	-5.9*	-5.9
O=C(NCc1ccccn1)c1ccccc1OCc1ccc(F)cc1	-6.4*	-6.4
CCCn1c(N)c(C(=O)CSc2n[nH]c(-c3ccc(C)cc3)n2)c(=O)[nH]c1=O	i	0.67
CC(=O)Nc1cccc(C(=O)NC2CCCc3c2cnn3-c2cc(C)cc(C)c2)c1 (centres undefined)	i	0.04
C=CCn1c(SCC(=O)c2cccs2)nc2sc(C)c(C)c2c1=O	i	nt
CCN(CC)S(=O)(=O)c1cccc(NC(=O)COc2ccc(F)cc2Br)c1	-7.6*	-7.6
COc1ccccc1CNC(=O)[C@H](Cc1c[nH]c2ccccc12)NC(=O)[C@@H]1Cc2ccccc2CN1	-6.8*	-6.8
COC(=O)CSc1n[nH]c(-c2ccncc2)n1	i	0.64
CCOc1ccc(-c2nnc(SCC(=O)O)n2Cc2ccccc2)cc1	i	nt
Fc1cccc2sc(Nc3nc4cc5c(cc4s3)OCCO5)nc12	i	3.5
SMILES	KCNQ2 inh	KCNQ2 pot
COc1ccc(C2CC(c3ccccc3)Nc3nc(NC(=O)c4ccco4)nn32)cc1 (centres undefined)	i	0.64
COCC(=O)N1CCC(Oc2ccc(C(=O)N3CCN(C)C[C@@H]3C(C)C)cc2)CC1	i	2.4
Cc1ccc(-c2cccc(C(=O)NCc3ccccc3)n2)c2ccccc12	i	nt
COc1ccccc1NC(=O)C(C)OC(=O)C1CC(=O)N(c2ccc3c(c2)OCCO3)C1 (centres undefined)	i	nt
Cc1ccc(NC(=O)CN2CCC(NC(=O)Cc3ccccc3)CC2)c(C)c1	i	nt
Cc1ccc(C(c2nnnn2CCc2ccccc2)N2CCSCC2)cc1 (centres undefined)	i	0.78
CCOC(=O)c1cc(CC)sc1NC(=O)Cc1ccccc1	-5.7*	-5.7
CCCCn1c(N)c(N(CCOC)C(=O)CCCc2cccs2)c(=O)[nH]c1=O	i	nt
CC(C)(C)NC(=O)c1cc(-c2ccc3c(c2)OCO3)nc2ccccc12	-5.6*	-5.6
C=CCNCc1cccn1-c1sc2c(c1C#N)CCCC2	i	0.43
O=[N+]([O-])c1ccc(/C=N/Nc2nc(N3CCCCC3)nc(N3CCCCC3)n2)o1	-5.6*	-5.6
C/C=C/c1ccc(OCCCCOc2ccccc2C(C)=O)c(OC)c1	-7.5*	-7.5
CCn1nc(C(=O)Nc2ccc3nc(C)sc3c2)c2ccccc2c1=O	i	1.2
Cc1cc(C)c2c(=O)n(CC(=O)NCCCN3CCN(c4ccccc4F)CC3)sc2n1	-9.9*	-9.9
COc1cccc(CNC(=O)CCC2CCCN(C(=O)c3cc4ccccc4o3)C2)c1 (centres undefined)	-6.4*	-6.4
O=C(Cn1nc(-c2cccc([N+](=O)[O-])c2)c2ccccc2c1=O)Nc1cccnc1	i	0.19
CCc1nn2cc(C(=O)c3cc(Cl)ccc3O)cnc2c1-c1ccc(F)cc1	-5.6*	-5.6
CC(=O)N1c2ccc(S(=O)(=O)N3CCC(C(=O)NCc4ccccc4Cl)CC3)cc2CC1C (centres undefined)	i	nt
CCN1CCN(c2c(/C=C3\SC(=S)N(Cc4ccco4)C3=O)c(C)c(C#N)c(=O)n2C)CC1	-7.7*	-7.7
CC(=O)c1c(C)[nH]c(C(=O)CN2C(=O)NC(C)(c3ccc(C)cc3)C2=O)c1C (centres undefined)	i	0.07
Cc1ccc(-n2nc3c(c2NC(=O)c2c(-c4ccccc4Cl)noc2C)CSC3)cc1	-7.4*	-7.4
COc1ccccc1NS(=O)(=O)c1cn(C)cn1	i	0.8
COc1ccc(CN(C(=O)c2cc(=O)c3ccccc3o2)C2CCS(=O)(=O)C2)cc1OC (centres undefined)	i	0.67
CCn1c(SCc2ccccc2)nc2ccccc2c1=O	i	8.2*
COc1ccc(CCNC(=O)CNCC(c2ccccc2)N(C)C)cc1OC (centres undefined)	i	0.9
SMILES	KCNQ2 inh	KCNQ2 pot
O=C(c1ccc2c(c1)OCO2)N(Cc1ccco1)C1(C(=O)NC2CCCCC2)CCCCC1	-7.3*	-7.3
CCOC(=O)c1c(CN(C)C)n(-c2ccccc2)c2cc(Br)c(OC)cc12	-6.2*	-6.2
Cc1cc(C)c(C#N)c(SCC(=O)CC(=O)OC(C)C)n1	i	nt
Cc1ccc(N(CCC#N)C(=O)COC(=O)C2=COCCO2)cc1	i	nt
Cc1cccc(C)c1NC(=O)CSC(=O)c1sc2ccccc2c1Cl	i	nt
CC(=C/c1ccccc1)/C=N/Nc1nc(N2CCCCC2)nc(N2CCCCC2)n1	i	nt
CC(Sc1nc2ccccc2n1C)C(=O)NC(c1ccccc1)c1ccccc1 (centres undefined)	-6.1*	-6.1
Cc1ccccc1C(=O)NC(CC(C)C)C(=O)Nc1ccc(F)c([N+](=O)[O-])c1 (centres undefined)	i	nt
Cc1ccc(F)cc1NC(=O)CCOc1ccccc1	i	nt
Cc1sc2ncn(-n3c(C)ccc3C)c(=O)c2c1C	-5.7*	-5.7
C[n+]1c2n(c3ccccc31)N=C(c1cc(C(C)(C)C)c(O)c(C(C)(C)C)c1)CS2	-6.6*	-6.6
Cc1ccc(OCC(=O)Nc2ccc(C)c(S(=O)(=O)N3CCCCC3)c2)c([N+](=O)[O-])n1	i	nt
O=C(Nc1ccc(F)cc1)Nc1ccccc1N1CCCCC1	i	1.5
Cc1cc(C)cc(NC(=O)c2ccc(Cn3nc(C)c(Cl)c3C)o2)c1	i	nt
COc1cccc(NC(=O)COc2ccc(C(=S)N3CCN(C)CC3)cc2OC)c1	i	0.57
